Screen size: about 310,000 compounds; about 14,000 (4.5%) showed an effect of 50% or more. The effect is printed as a negative number. This excerpt belongs to a sample that is enriched for strong results.
What follows are molecules tested against human ether-à-go-go-related gene (hERG) potassium channel (human, UniProt Q12809) (assay: primary screen, population patch clamp on CHO cells stably expressing hERG; higher = less effect of the substance).
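Further: peak tail current of the secondary pulse compared with the same well before compound.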

Sequence of human ether-à-go-go-related gene (hERG) potassium channel (Q12809 whole entry, looked up): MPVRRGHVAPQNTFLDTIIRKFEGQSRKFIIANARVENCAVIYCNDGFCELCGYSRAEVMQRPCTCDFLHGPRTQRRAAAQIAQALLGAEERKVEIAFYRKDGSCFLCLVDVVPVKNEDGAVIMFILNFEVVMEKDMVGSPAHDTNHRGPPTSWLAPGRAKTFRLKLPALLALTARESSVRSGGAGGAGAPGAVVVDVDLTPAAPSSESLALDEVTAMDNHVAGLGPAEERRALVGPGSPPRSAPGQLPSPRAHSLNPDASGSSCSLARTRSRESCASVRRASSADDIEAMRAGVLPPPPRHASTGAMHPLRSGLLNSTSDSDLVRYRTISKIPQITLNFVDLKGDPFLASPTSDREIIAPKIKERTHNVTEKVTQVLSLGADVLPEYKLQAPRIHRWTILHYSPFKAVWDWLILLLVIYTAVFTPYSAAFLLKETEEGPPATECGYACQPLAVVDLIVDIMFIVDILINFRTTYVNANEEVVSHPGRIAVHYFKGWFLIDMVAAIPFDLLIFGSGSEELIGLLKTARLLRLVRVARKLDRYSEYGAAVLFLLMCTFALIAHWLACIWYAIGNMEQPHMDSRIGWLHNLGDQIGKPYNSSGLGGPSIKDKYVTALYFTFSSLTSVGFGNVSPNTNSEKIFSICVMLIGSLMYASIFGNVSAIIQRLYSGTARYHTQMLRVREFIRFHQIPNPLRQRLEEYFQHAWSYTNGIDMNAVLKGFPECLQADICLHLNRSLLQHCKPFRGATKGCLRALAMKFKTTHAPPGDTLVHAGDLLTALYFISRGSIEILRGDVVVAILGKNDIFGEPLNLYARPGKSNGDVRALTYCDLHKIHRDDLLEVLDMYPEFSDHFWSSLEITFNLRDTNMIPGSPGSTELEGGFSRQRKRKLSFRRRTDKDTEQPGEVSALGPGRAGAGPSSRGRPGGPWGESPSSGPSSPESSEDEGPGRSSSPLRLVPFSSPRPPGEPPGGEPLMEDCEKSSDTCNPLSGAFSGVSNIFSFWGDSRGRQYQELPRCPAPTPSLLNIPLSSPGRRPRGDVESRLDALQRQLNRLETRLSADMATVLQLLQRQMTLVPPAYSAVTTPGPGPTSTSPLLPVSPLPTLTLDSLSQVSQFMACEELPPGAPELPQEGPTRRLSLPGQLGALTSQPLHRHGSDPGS

| Structure (SMILES) | hERG current change (%, negative = inhibition) at 10uM [%] |
| --- | --- |
| Cn1c(-c2ccc(F)cc2)cnc1NCc1cccc(F)c1 | -46 |
| O=C(CCN1CCN(C(c2ccccc2)c2ccccc2)CC1)N/N=C/c1ccc(O)cc1 | -54.8 |
| COC(=O)c1ccc(OC(=O)C2CSC3(C)CCC(=O)N23)cc1 (stereo not shown) | -1.4 |
| COc1ccc(N2CCN(C(=O)CSc3nnc4n3C(C)(C)Cc3ccccc3-4)CC2)cc1 | -23.8 |
| CCOC(=O)c1ccc(Nc2cc(C)nc3nc(C)nn23)cc1 | -53 |
| Fc1ccc(/C=N/Nc2cc(N3CCOCC3)ncn2)cc1 | 15.4 |
| O=C(CN1CCN(S(=O)(=O)c2ccc(F)cc2)CC1)Nc1ccc2c(c1)OCCO2 | -10.9 |
| CN(c1ccccc1)S(=O)(=O)c1cccc(NC(=O)Cn2cnc3c2c(=O)n(C)c(=O)n3C)c1 | -52.6 |
| Cc1ccc(CNC(=O)CN2CCN(Cc3ccc(C)cc3)C2=O)cc1 | -26.5 |
| Cc1cccc(C(=O)NCC2CCN(C(=O)c3cccc(C)c3)CC2)c1 | -51.2 |
| CCOc1ccc(C(C(=O)NC2CCCC2)N(CCCO)C(=O)c2ccc(-c3ccccc3)[nH]2)cc1 (stereo not shown) | -61.6 |
| Cc1ccc(SCC(=O)NCCc2ccc(F)cc2)cc1 | -0.26 |
| Cl.NC(=NCCc1ccccc1)NC(=O)c1cc(Cl)ccc1O | -2.39 |
| Cc1nnc(-c2cnn(-c3ccccc3)c2N)n1Cc1ccccc1 | -1.94 |
| CN(NC(=O)COc1ccccc1)C1=NS(=O)(=O)c2ccccc21 | 26.1 |
| FC(F)(F)c1cccc(N2CCN(C3CC4CCC3C4)CC2)c1 (stereo not shown) | -1.68 |
| Cc1cc(C(=O)NNC(=S)Nc2cccc(C(F)(F)F)c2)nn1C | 30.1 |
| CCOc1ccccc1N1CCN(C(=O)c2ccccc2)CC1 | 11 |
| COc1ccccc1CNC(=O)C(NC(=O)Nc1ccccc1)C(C)C (stereo not shown) | 13 |
| CN1CCN(C(=O)c2ccccc2NC(=O)c2ccc(C(C)(C)C)cc2)CC1 | -9.21 |
| c1cncc(CNc2ncnc3sccc23)c1 | 17.8 |
| CCOc1ccc2[nH]c3c(N4CCN(C(=O)c5ccco5)CC4)ncnc3c2c1 | -58.4 |
| COC(=O)CCCCC1SCC(NC(=O)OC)C1NC(=O)OC (stereo not shown) | 2.09 |

| Structure (SMILES) | hERG current change (%, negative = inhibition) at 10uM [%] |
| --- | --- |
| O=C(Cc1cccs1)Nc1nc(-c2ccc(F)cc2F)cs1 | -4.34 |
| Cc1cc(C)nc(SCc2nc3ncccn3c2Br)n1 | -2.09 |
| CCN1CCN(C(c2cccc(OC)c2)c2sc3nc(C)nn3c2O)CC1 (stereo not shown) | 19.7 |
| Cc1ccc(NC(=S)Nc2ccc(OC(F)F)c(Cl)c2)cc1Cl | 16.5 |
| COC(=O)CSc1ncnc2c1sc1nc3c(cc12)COC(C)(C)C3 | 23.5 |
| CCc1ccc2[nH]c(=O)c(CN(CCN(CC)CC)C(=O)Nc3ccccc3OC)cc2c1 | -76.5 |
| COC(=O)[C@@]1(Cc2ccc(F)cc2)[C@H]2c3cc(C(=O)N4CCCC4)n(CCc4ccc(O)c(O)c4)c3C[C@H]2CN1C(=O)c1ccccc1 | -15.5 |
| COc1ccc(-c2ncc3ccccn23)cc1 | -5.24 |
| CC(C)(C)c1ccc(C(=O)N/C(=C\c2cccs2)C(=O)N2CCOCC2)cc1 | -7.22 |
| CO/N=C/c1ccc(N2CCOCC2)c([N+](=O)[O-])c1 | 0.313 |
| COc1ccc(-c2oc(=O)c3cc(OC)c(OC)cc3c2C(F)(F)F)cc1 | 23.7 |
| CCN1CCN(c2ccc(S(=O)(=O)N3CCCCC3)cc2NC(=O)Cc2ccc(OC)cc2)CC1 | -60.1 |
| CCc1nnc(NC(=O)CSc2nnc(-c3cccnc3)n2C)s1 | 13.6 |
| Cc1ccc(C(=O)OC2CCOC2=O)cc1NC(=O)c1ccco1 (stereo not shown) | 0.0901 |
| CN(CC(=O)Nc1ccc(Cl)cc1)C(=O)CCNC(=O)c1ccc(Cl)cc1 | -67.7 |
| CCN(c1ccccc1)S(=O)(=O)c1cc2c(cc1C)n(C)c(=O)c(=O)n2C | -32 |
| O=C(CN1CCSCC1)N/N=C/c1ccccc1F | 0.735 |
| O=C(CCCOc1ccccc1)Nc1ccc(Br)cc1 | 22.3 |
| COc1ccc(C(=O)N2CCN(Cc3ccc(OC)c(OC)c3)CC2)cc1.O=C(O)C(=O)O | 0.702 |
| Cc1cc(C)cc(N(CC(=O)NC2CCCC2)C(=O)CNC(=O)c2cccs2)c1 | 18 |
| CCN(CC)C(=O)C(=O)c1cccn1-c1ccc(C#N)cc1 | -18.8 |
| COc1cccc(CN2CCN(Cc3nc4c(s3)CCCC4)CC2CCO)c1 (stereo not shown) | -48.5 |
| Cc1ccccc1-n1c(-c2ccoc2)nc2ccccc2c1=O | 6.09 |

| Structure (SMILES) | hERG current change (%, negative = inhibition) at 10uM [%] |
| --- | --- |
| Cc1ccc(C(=O)NCCN(C)C)cc1C | 7.22 |
| CCN(CC)CCN(Cc1cc2ccc(C)cc2[nH]c1=O)C(=S)Nc1ccccc1C(=O)OC | -64.2 |
| O=C1CN(C(=O)c2cc3ccccc3oc2=O)C(c2ccc(F)cc2)c2cc(Br)ccc2N1 (stereo not shown) | -68.6 |
| CSc1nnnn1CCn1nnnc1SC | 10.1 |
| CCN1C(=C(C#N)C#N)C=Cc2cc(C)ccc21 | 15.7 |
| COc1ccc(C2CN(C)CC2C(=O)c2ccc(F)cc2)cc1Cl (stereo not shown) | -78.7 |
| C[n+]1cccc(C2C(C#N)=C(N)Oc3c2ccc2ccccc32)c1.[I-] (stereo not shown) | 13.7 |
| Cc1ccc(CN2CCCC(CO)(Cc3ccccc3C)C2)s1 (stereo not shown) | -37.7 |
| COc1ccc(-c2sc(Nc3ccccc3)n[n+]2C)c(C)c1C.[Cl-] | -1.19 |
| COCC(=O)Nc1nnc(COc2ccc(Cl)cc2)s1 | -0.556 |
| CCOC(=O)N1CCN(C(=O)c2ccc3nc(-c4ccccc4)c(-c4ccccc4)nc3c2)CC1 | -54.6 |
| COc1ccc(NC(=O)NCCN2CCCCC2)cc1 | -10.1 |
| COc1cc(OC)c(NS(=O)(=O)c2cc(C(=O)OC(C)C(=O)NC3CC3)c(Cl)cc2Cl)cc1Cl (stereo not shown) | -37 |
| Cc1ccc2[nH]c3c(c2c1)CN(C(=O)CN1CCN(C(=O)c2ccco2)CC1)CC3 | -5.97 |
| N#CCCN(Cc1cccnc1)C(=O)Nc1ccccc1 | -3.06 |
| CC[C@H]1C2C[C@H]3[C@@H]4N(C)c5ccccc5C45C[C@H](C2[C@H]5O)N3[C@@H]1O (stereo partly shown) | -43.8 |
| O=C(Nc1ccc(F)c(F)c1)C1CCN(S(=O)(=O)c2cccs2)CC1 | -53.7 |
| COc1cccc(N2CCN(CC(=O)Nc3ccc(S(=O)(=O)N4CCCCCC4)cc3)CC2)c1 | -21.9 |
| Cc1ccc(C2=NN(S(C)(=O)=O)C(c3ccc4c(c3)OCO4)C2)cc1 (stereo not shown) | -2 |
| CNC(=O)c1ccsc1NC(=O)C1CCN(S(=O)(=O)c2cccs2)CC1 | -55.1 |
| O=S(=O)(c1ccc(NC(=S)Nc2ccc3c(c2)OCO3)cc1)N1CCOCC1 | 13.1 |
| CCOC(=O)C1(Cc2ccccc2C(F)(F)F)CCN(C(C)CCn2cccn2)CC1 (stereo not shown) | -65.6 |
| Cc1ccccc1CCN1CCCC(CN(C)C(=O)C(=O)c2ccco2)C1 (stereo not shown) | -70.1 |

| Structure (SMILES) | hERG current change (%, negative = inhibition) at 10uM [%] |
| --- | --- |
| O=[N+]([O-])c1ccc(N2CCN(c3ccc(O)cc3)CC2)c(Cl)c1 | -3.4 |
| CCN(CC)S(=O)(=O)c1ccc(NC(=O)CSc2ncnc3ccccc23)cc1 | -8.71 |
| Nc1c(C(=O)NC2CCCC2)c2nc3ccccc3nc2n1N | 25.1 |
| O=C(CN1CCCCC1)N/N=C/c1ccccc1OCc1ccccc1 | -30.2 |
| COc1ccc(NC(=O)CSc2nnc(-c3ccccc3C)n2N)cc1 | 31.2 |
| CC(=O)Nc1nc2ccccc2n1CCN1CCOCC1 | 0.217 |
| O=C(CCC(=O)N1CCOc2ccccc21)N1CCOCC1 | -5.85 |
| CC(NC(=O)COC(=O)c1ccc([N+](=O)[O-])s1)c1ccccc1 (stereo not shown) | -20.8 |
| c1ccc(-c2onc(-c3ccco3)c2-c2ccc3c(c2)OCO3)cc1 | 2 |
| CCc1cc(=O)oc2cc(C)cc(OCC(=O)NCCCn3ccnc3)c12 | -55.3 |
| Cc1ccccc1-c1cc(C(=O)NCc2ccc3c(c2)OCO3)n(CC2CC(c3cccnc3)=NO2)n1 (stereo not shown) | -20.8 |
| Cc1ccc(CC(=O)Nc2cc(C)ccn2)cc1 | 11.2 |
| CCOc1ccc(C(c2c(NC(=O)c3ccccc3)sc(C)c2C)N2CCN(CCO)CC2)cc1 (stereo not shown) | -21.1 |
| Cc1ccc2nc(CCl)[n+]([O-])c(-c3ccccc3)c2c1 | 1.16 |
| COc1cccc(NC(=O)Cc2csc(NC(=O)Nc3ccccc3OC)n2)c1 | 18.2 |
| Cc1ccc(NS(=O)(=O)c2cccc(C(=O)NCC3CCCO3)c2)cc1 (stereo not shown) | -10 |
| CCn1c(COc2ccc(Cl)cc2)nnc1SCc1nc2ccccc2[nH]1 | -17.7 |
| COc1ccc(NC(=O)CS(=O)CC(=O)NCC2OCCc3ccccc32)cc1 (stereo not shown) | 16.2 |
| c1ccc(Cc2noc(CN3CCN(Cc4ccc5c(c4)OCO5)CC3)n2)cc1 | -28.1 |
| COc1ccc(Cc2nc3ccc(C(=O)N(C)C(C)c4ccon4)cc3o2)cc1 (stereo not shown) | -3.64 |
| CCOC(=O)N1CCC(N2Cc3cccc(C(=O)NCc4ccc(C)cc4)c3C2=O)CC1 | -42.6 |
| CC1CCN(S(=O)(=O)c2ccc3c(c2)N(CC(=O)NCCCOC(C)C)C(=O)CO3)CC1 | 12.8 |

Source: PMC4336329 (PLoS ONE, 2015)
